According to PubChem BioAssay (Tox21):
Inconclusive results are not listed. The source made the active and inactive calls. Unless noted, the call rests on the fitted dose curve; in most records, active means well fitted curve in the direction sought with a large enough effect in the repeat runs; inconclusive means weak or mixed curves; inactive means no such curve, though single readings can be large; an effect the other way counts as inactive or inconclusive.

Columns and labels:
[1] = qHTS assay to identify small molecule antagonists of the vitamin D receptor (VDR) signaling pathway - cell viability counter screen (AID 743225); settings: VDR-bla HEK293T viability, CellTiter-Glo luminescence, 16 h; series mostly up to 61 µM; further: nearly all actives have a fitted effect of over 50% in size; further: potency means the concentration at half of the fitted maximal effect; on viability change, negative = cytotoxic: on the % scale 0 is the no-effect control and ±100 the full control effect
Outline: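 VDR-bla HEK 293T cells, 4 h pre-incubation at 37C, then compound plus 1-alpha,25-dihydroxyvitamin D3 (3 nM final) for 16 h. After the beta-lactamase FRET read, CellTiter-Glo was added to the same wells; luminescence after 30 min at room temperature.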

[2] = qHTS assay to identify small molecule agonists of the NFkB signaling pathway (AID 1159509; active means well fitted curve in the direction sought with a large enough effect in the signal ratio in the repeat runs, not every such curve was filed as active; the % refers to the signal ratio; further: on the % scale 0 is the no-effect control and ±100 the full control effect); settings: NFkB-bla ME-180 cells, beta-lactamase FRET ratio, 5 h; series mostly up to 61 µM
Outline: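 Pathway activation was measured in ME-180 cells stably expressing beta-lactamase under NF-kB response element control. Substrate cleavage was read as the 460/530 nm emission shift after 5 hr compound incubation.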

[3] = qHTS assay to identify small molecule agonists of the NFkB signaling pathway - cell viability counter screen (AID 1159515; calls by dose curve; further: nearly all actives have a fitted effect of over 55% in size; further: potency means the concentration at half of the fitted maximal effect); settings: NFkB-bla ME-180 viability, CellTiter-Glo luminescence, 5 h; series mostly up to 61 µM
Outline: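 Plate 2,000 NFkB-bla ME-180 cells/well; incubate overnight. Add compounds, 5 hr at 37 C. Add FRET substrate, 1.5 hr RT. Add CellTiter-Glo, 30 min RT; read luminescence.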

[4] = qHTS assay to identify small molecule antagonists of the retinoid-related orphan receptor gamma (ROR-gamma) signaling pathway - cell viability counter screen (AID 1159520); settings: Tet-on RORgamma CHO cells viability, ATP luminescence, 16 h; series mostly up to 92.4 µM; further: on the % scale 0 is the no-effect control and ±100 the full control effect; nearly all actives have a fitted effect of over 50% in size
Outline: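 Tet-on ROR gamma CHO cells (1,000/well) were plated 4 hr, given compounds in DMSO for 2 hr at 37 C, then induced with 1 uM final doxycycline for 16 hr. Viability was read as ATP by CellTiter-Glo luminescence after 30 min.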

[5] = target: Nuclear receptor ROR-gamma (Homo sapiens) (UniProt P51449); experiment: qHTS assay to identify small molecule antagonists of the retinoid-related orphan receptor gamma (ROR-gamma) signaling pathway (AID 1159521; further: nearly all actives have a fitted effect of over 50% in size; further: potency means the concentration at half of the fitted maximal effect); settings: Tet-on RORgamma CHO cells, RORE-luciferase, 16 h; series mostly up to 92.4 µM
Outline: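 Tet-on RORγ CHO cells carrying a ROR response element–luciferase reporter were pretreated with compounds for 2 h, then induced with 1 uM (final) doxycycline hyclate for 16 h at 37 C. Antagonism was read as decreased ONE-Glo luminescence.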

[6] = qHTS assay to identify small molecule agonists of the AP-1 signaling pathway - cell viability counter screen (AID 1159525; calls by dose curve; further: nearly all actives have a fitted effect of over 55% in size); settings: ME-180 AP-1-bla cells viability, ATP luminescence, 5 h; series mostly up to 76.8 µM
Outline: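 Each titration point was normalised to DMSO and tetra n-octyl ammonium bromide controls. The read was Cell Titer Glo luminescence after 30 min at RT, following 5 h compound exposure of ME-180 AP-1-bla cells at 37 °C.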

[7] = qHTS assay to identify small molecule agonists of the AP-1 signaling pathway (AID 1159526; calls by dose curve; further: on the % scale 0 is the no-effect control and ±100 the full control effect); settings: ME-180 (cervical carcinoma) AP-1-bla reporter, beta-lactamase FRET ratio, 5 h; series mostly up to 76.8 µM
[8] = target: Retinoic acid receptor RXR-alpha (Homo sapiens) (UniProt P19793); experiment: qHTS assay to identify small molecule agonists of the RXR signaling pathway (AID 1159527; calls by dose curve; further: on the % scale 0 is the no-effect control and ±100 the full control effect; nearly all actives have a fitted effect of over 35% in size); settings: HEK293T RXRa-UAS-bla, beta-lactamase ratio, 16 h; series mostly up to 76.8 µM
Outline: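 GeneBLAzer RXR-alpha-UAS-bla HEK 293T cells in medium with 2% charcoal-stripped FBS, pre-incubated 5 hr at 37 C, then exposed to compounds 16 hr. Beta-lactamase reporter read by FRET substrate, 2 hr room temperature, 460/530 nm emission.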

[9] = qHTS assay to identify small molecule antagonists of the retinoid acid receptor (RAR) signaling pathway - cell viability counter screen (AID 1159551); settings: C3RL4 cells viability, ATP luminescence (CellTiter-Glo), 6 h; series mostly up to 92.4 µM; further: on the % scale 0 is the no-effect control and ±100 the full control effect; nearly all actives have a fitted effect of over 35% in size
Outline: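 Viability of C3RL4 cells is quantified from ATP by luminescence after 6 h treatment at 37 C with compounds and 1 uM retinol.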

[10] = qHTS assay to identify small molecule antagonists of the retinoic acid receptor (RAR) signaling pathway (AID 1159552; further: nearly all actives have a fitted effect of over 50% in size; further: potency means the concentration at half of the fitted maximal effect); settings: C3RL4 RARE luciferase reporter, retinol-stimulated, 6 h; series mostly up to 92.4 µM
Outline: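 RARE-luc C3RL4 cells; cpds + 1 uM (final) retinol, 6 hr, 37 C/5% CO2; luciferase reagent, 30 min RT, luminescence readout. Inhibitors of retinol-driven signal scored.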

[11] = qHTS assay to identify small molecule agonists of the retinoic acid receptor (RAR) signaling pathway (AID 1159553); settings: C3RL4 RARE luciferase reporter, agonist, 6 h; series mostly up to 73.3 µM; further: on the % scale 0 is the no-effect control and ±100 the full control effect
Outline: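 Compounds dissolved in DMSO were pinned onto C3RL4 cells seeded the previous day, and plates were held 6 hr at 37 C. RARE-driven luciferase output was then read by luminescence.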

[12] = qHTS assay to identify small molecule agonists of the RXR signaling pathway - cell viability counter screen (AID 1159529); settings: RXR-alpha-bla HEK293T viability, CellTiter-Glo, 16 h; series mostly up to 76.8 µM; further: nearly all actives have a fitted effect of over 50% in size; further: potency means the concentration at half of the fitted maximal effect
Outline: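 RXR-alpha-UAS-bla HEK 293T cells in medium with 2% charcoal-stripped FBS were preincubated 5 hr, then exposed to compounds for 16 hr at 37 C. Viability was read as CellTiter-Glo luminescence after 30 min at room temperature.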

Sequence of Retinoic acid receptor RXR-alpha (Homo sapiens) (P19793 whole entry, looked up): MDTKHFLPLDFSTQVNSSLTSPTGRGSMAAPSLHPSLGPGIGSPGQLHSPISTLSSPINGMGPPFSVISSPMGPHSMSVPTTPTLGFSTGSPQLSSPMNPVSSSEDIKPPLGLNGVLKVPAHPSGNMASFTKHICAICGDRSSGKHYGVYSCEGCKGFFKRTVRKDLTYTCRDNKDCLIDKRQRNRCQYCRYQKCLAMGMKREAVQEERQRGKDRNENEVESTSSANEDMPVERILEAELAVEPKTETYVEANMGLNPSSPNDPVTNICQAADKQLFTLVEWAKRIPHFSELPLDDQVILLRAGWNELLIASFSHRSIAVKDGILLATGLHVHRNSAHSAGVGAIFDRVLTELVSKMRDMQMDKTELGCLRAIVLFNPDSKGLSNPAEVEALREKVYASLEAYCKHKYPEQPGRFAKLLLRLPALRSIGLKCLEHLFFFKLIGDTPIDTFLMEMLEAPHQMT

CC(C)CC(O)CC(C)C
inactive: Potency [1] | outcome [2] | Potency [3] | Potency [4] | Potency [5] | Potency [6] | outcome [7] | Potency [8] | Potency [9] | Potency [10] | Potency [11]

CSCC[C@H](NC(=O)[C@H](Cc1c[nH]c2ccccc12)NC(=O)CCNC(=O)OC(C)(C)C)C(=O)N[C@@H](CC(=O)O)C(=O)N[C@@H](Cc1ccccc1)C(N)=O
inactive: Potency [1] | outcome [2] | Potency [3] | Potency [4] | Potency [5] | Potency [6] | outcome [7] | Potency [8] | Potency [12] | Potency [9] | Potency [10] | Potency [11]

ClC1=C(Cl)C1(Cl)Cl
inactive: Potency [1] | outcome [2] | Potency [3] | Potency [4] | Potency [6] | outcome [7] | Potency [8] | Potency [12] | Potency [9]

CC(C)(O)c1coc(S(=O)(=O)NC(=O)Nc2c3c(cc4c2CCC4)CCC3)c1
inactive: Potency [1] | outcome [2] | Potency [3] | Potency [4] | Potency [5] | Potency [6] | outcome [7] | Potency [9] | Potency [10]

O=C1[C@@H]2[C@H]3CC[C@H](C3)[C@@H]2C(=O)N1CCCCN1CCN(c2ncccn2)CC1
inactive: outcome [2] | Potency [3] | Potency [4] | Potency [5] | Potency [6] | outcome [7] | Potency [8] | Potency [9] | Potency [10] | Potency [11]

CCN(CC)CCOc1ccccc1C(=O)CCc1ccccc1
active: Potency [3] 12 µM | Potency [12] 9.52 µM
inactive: outcome [2] | Potency [4] | Potency [5] | Potency [6] | Potency [9] | Potency [10] | Potency [11]

CNC1CCCN(c2c(F)cc3c(=O)c(C(=O)O)cn(C4CC4)c3c2OC)C1 (configuration not stated)
inactive: Potency [1] | outcome [2] | Potency [3] | Potency [4] | Potency [5] | Potency [6] | outcome [7] | Potency [8] | Potency [12] | Potency [9] | Potency [10] | Potency [11]

c1ccc2sc(SSc3nc4ccccc4s3)nc2c1
inactive: Potency [1] | outcome [2] | Potency [3] | activity, negative = cytotoxicity [4] -8.11% [at 19 µM] | activity change, negative = inhibition [5] 7.93% [at 19 µM] | viability change, negative = cytotoxic [6] -2.35% [at 15.8 µM] | activation [7] 15.6% [at 15.8 µM] | activation [8] -16% [at 15.8 µM] | activity change, negative = cytotoxicity [12] -2.29% [at 15.8 µM] | activity change, negative = cytotoxicity [9] 0.484% [at 19 µM]

CCC(C)(C)C(=O)O
inactive: Potency [1] | outcome [2] | Potency [3] | Potency [4] | Potency [5] | Potency [6] | outcome [7] | Potency [8] | Potency [12] | Potency [9] | Potency [10] | Potency [11]

Cc1ccc2c(c1)CCCN2
inactive: Potency [1] | outcome [2] | Potency [3] | Potency [4] | Potency [5] | Potency [6] | outcome [7] | Potency [8] | Potency [12] | Potency [9] | Potency [10] | Potency [11]

CCCCCCCC/C=C\CCCCCCCC(=O)OCCO
inactive: Potency [1] | outcome [2] | Potency [3] | Potency [4] | Potency [5] | Potency [6] | Potency [9] | Potency [11]

O=S(=O)(O)CO
inactive: outcome [2] | Potency [3] | Potency [4] | Potency [6] | outcome [7] | Potency [8] | Potency [12] | Potency [9] | Potency [11]

Nc1ccn([C@H]2CS[C@@H](CO)O2)c(=O)n1
inactive: outcome [2] | Potency [3] | Potency [4] | Potency [5] | Potency [6] | outcome [7] | Potency [8] | Potency [12] | Potency [9] | Potency [10] | Potency [11]

CS(=O)(=O)c1ccc([C@@H](C[C@H]2CCC(=O)C2)C(=O)Nc2cnccn2)cc1Cl
inactive: outcome [2] | Potency [3] | Potency [4] | Potency [5] | Potency [6] | outcome [7] | Potency [8] | Potency [9]

COc1cc(C(C)=O)ccc1OCCCN1CCC(c2noc3cc(F)ccc23)CC1
inactive: Potency [1] | outcome [2] | Potency [3] | Potency [4] | Potency [5] | Potency [6] | Potency [12] | Potency [9]

O=C(c1ccccc1)C1CCC1
inactive: outcome [2] | Potency [3] | Potency [4] | Potency [5] | Potency [6] | outcome [7] | Potency [8] | Potency [12] | Potency [9] | Potency [10]

CN1CCCN(C(c2ccccc2)c2ccc(Cl)cc2)CC1 (configuration not stated)
active: Potency [1] 21.3 µM | Potency [3] 12 µM | Potency [5] 26.6 µM | Potency [12] 7.56 µM | Potency [10] 23.7 µM
inactive: outcome [2] | Potency [4] | Potency [6] | Potency [9]

C=C(C)C(=O)OCCC(F)(F)C(F)(F)C(F)(F)C(F)(F)C(F)(F)C(F)(F)F
inactive: outcome [2] | Potency [3] | Potency [4] | Potency [5] | Potency [6] | outcome [7] | Potency [8] | Potency [12] | Potency [9]

CC[C@H]1OC(=O)[C@H](C)[C@@H](O[C@H]2C[C@@](C)(OC)[C@@H](O)[C@H](C)O2)[C@H](C)[C@@H](O[C@@H]2O[C@H](C)C[C@H](N(C)C)[C@H]2O)[C@](C)(O)C[C@@H](C)/C(=N\OCOCCOC)[C@H](C)[C@@H](O)[C@]1(C)O
inactive: outcome [2] | Potency [3] | Potency [4] | Potency [5] | Potency [6] | outcome [7] | Potency [8] | Potency [12] | Potency [9] | Potency [11]

C[C@@H]1[C@H](O)[C@@H](C)/C=C/C=C\C=C\C=C\C=C\C=C\C=C\[C@H](O[C@@H]2O[C@H](C)[C@@H](O)[C@H](N)[C@@H]2O)C[C@@H]2O[C@](O)(C[C@@H](O)C[C@@H](O)[C@H](O)CC[C@@H](O)C[C@@H](O)CC(=O)O[C@H]1C)C[C@H](O)[C@H]2C(=O)O (stereo in doubt)
inactive: Potency [1] | outcome [2] | Potency [3] | Potency [4] | Potency [6] | Potency [8] | Potency [9] | Potency [10]

CC(C)Cc1ccc(CC(=O)O)cc1
inactive: outcome [2] | Potency [3] | Potency [4] | Potency [5] | Potency [6] | Potency [8] | Potency [12] | Potency [9] | Potency [10]

O=CNNC=O
inactive: Potency [1] | outcome [2] | Potency [3] | Potency [4] | Potency [6] | outcome [7] | Potency [8] | Potency [9]

Cc1c[nH]c2ccccc12
inactive: outcome [2] | Potency [3] | Potency [4] | Potency [5] | Potency [6] | outcome [7] | Potency [8] | Potency [9] | Potency [11]
